Test results published in ChEMBL document CHEMBL3988442, “University of Dundee, Small-Polar-MMV Screening Library” (2021).
For some of these results: Potency and affinity values are given separately.

Key:
Set-up in all cases: scale not given: direction of the effect not stated beside the values
[1] = biological target: Protein translocase subunit SecA (Escherichia coli (strain K12)) (UniProt P10408); assay: Assay to Identify E. coli SecA ATPase Inhibitors; assay type: functional; settings: 30 µM
[2] = biological target: T1, Ubiquitin-activating enzyme e1, putative (Leishmania donovani (strain BPK282A1)) (UniProt E9BSI1); assay: Leishmania donovani Ubiquitin Activating Enzyme (LdE1); assay type: functional; settings: 30 µM
T1 sequence (whole entry): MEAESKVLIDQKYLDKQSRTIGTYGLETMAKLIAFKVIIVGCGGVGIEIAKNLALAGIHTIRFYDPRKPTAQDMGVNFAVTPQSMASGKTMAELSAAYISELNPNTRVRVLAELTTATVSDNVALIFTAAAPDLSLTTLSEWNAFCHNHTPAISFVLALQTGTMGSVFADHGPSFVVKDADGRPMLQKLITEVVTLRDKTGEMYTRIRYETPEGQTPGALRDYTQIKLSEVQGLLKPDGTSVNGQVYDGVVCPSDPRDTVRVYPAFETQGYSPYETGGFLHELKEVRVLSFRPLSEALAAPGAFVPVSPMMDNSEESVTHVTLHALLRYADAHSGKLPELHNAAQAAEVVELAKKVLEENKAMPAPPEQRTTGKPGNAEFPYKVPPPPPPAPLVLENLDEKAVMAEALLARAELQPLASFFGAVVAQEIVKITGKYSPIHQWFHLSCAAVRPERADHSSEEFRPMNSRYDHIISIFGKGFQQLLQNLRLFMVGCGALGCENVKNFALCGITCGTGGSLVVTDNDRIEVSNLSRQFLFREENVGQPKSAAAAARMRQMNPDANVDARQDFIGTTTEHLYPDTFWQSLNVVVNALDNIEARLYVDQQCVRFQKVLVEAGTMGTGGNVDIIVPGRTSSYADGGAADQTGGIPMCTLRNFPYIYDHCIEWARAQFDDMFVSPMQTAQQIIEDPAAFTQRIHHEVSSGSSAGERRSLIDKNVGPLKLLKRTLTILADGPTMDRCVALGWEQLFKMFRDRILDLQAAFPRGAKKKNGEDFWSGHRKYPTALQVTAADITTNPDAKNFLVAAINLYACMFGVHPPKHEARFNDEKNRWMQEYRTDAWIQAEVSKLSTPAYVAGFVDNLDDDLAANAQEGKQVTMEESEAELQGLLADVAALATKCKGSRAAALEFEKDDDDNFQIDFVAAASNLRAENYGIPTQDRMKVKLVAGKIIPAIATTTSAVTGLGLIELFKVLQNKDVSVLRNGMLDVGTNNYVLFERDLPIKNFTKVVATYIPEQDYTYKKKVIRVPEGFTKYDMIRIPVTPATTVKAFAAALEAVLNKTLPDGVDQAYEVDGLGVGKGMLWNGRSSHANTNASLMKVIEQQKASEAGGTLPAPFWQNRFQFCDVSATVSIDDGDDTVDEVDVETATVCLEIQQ

[3] = biological target: AMP-activated protein kinase, AMPK (Homo sapiens) (UniProt P54646+O43741+P54619+Q9UGJ0+Q9Y478+Q13131+Q9UGI9); assay: AMP-dependent Kinase enzyme assay. An in vitro enzyme assay that detects ADP turnover that is directly proportional to AMPK activity. This uses naive AMPK that is activated during the assay with MK-8722; assay type: functional; settings: 30 µM
[4] = biological target: Sialic acid-binding Ig-like lectin 9 (Homo sapiens) (UniProt Q9Y336); assay: Hs-Siglec9 ALPHAscreen SOP 20170721; settings: 10 µM
Trypanosoma cruzi = assay: Trypanosoma cruzi phosphomannomutase and mannose-1-phosphate guanylyltransferase assay; assay type: functional; settings: 10 µM
[5] = biological target: T2, Arginase-2, mitochondrial (Homo sapiens) (UniProt P78540); assay: in vitro enzyme assay to detect the production of urea directly proportional to the activity of Arginase II; assay type: functional; settings: 33.3 µM; further: in the data most compounds retested in dose-response had high values
T2 sequence (whole entry): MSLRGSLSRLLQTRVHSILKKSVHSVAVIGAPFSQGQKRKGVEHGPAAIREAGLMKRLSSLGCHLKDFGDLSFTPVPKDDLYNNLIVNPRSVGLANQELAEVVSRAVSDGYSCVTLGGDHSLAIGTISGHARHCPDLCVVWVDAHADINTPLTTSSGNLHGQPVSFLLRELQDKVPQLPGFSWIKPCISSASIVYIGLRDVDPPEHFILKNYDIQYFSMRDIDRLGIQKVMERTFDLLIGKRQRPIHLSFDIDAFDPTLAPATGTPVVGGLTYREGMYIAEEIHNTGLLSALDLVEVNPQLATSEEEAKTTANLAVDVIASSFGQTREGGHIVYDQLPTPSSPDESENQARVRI

[6] = biological target: T3, Proteasome subunit beta (Trypanosoma cruzi) (UniProt O96673); assay: Trypanosoma cruzi proteasome chymotrypsin-like activity (TcProtChymo) assay.; further: in the data most compounds retested in dose-response had high values; assay type: functional; settings: 9.37 µM
T3 sequence (whole entry): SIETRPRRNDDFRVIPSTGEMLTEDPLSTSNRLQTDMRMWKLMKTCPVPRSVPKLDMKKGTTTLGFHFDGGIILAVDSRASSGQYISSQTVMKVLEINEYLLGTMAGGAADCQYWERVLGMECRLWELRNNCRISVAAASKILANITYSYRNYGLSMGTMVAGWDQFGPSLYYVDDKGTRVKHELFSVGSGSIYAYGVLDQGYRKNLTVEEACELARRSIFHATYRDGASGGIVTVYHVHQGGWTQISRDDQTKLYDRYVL

Homo sapiens = species on record: Homo sapiens; assay: To identify inhibition of the IFN signalling (Jak-Stat) pathway via expression of an eGFP reporter gene under the control of an IFN-stimulated response element (ISRE) containing MxA promoter.; assay type: functional; settings: 30 µM
[7] = biological target: T4, Tyrosyl-tRNA synthetase, putative (Trypanosoma cruzi (strain CL Brener)) (UniProt Q4DSP6); assay: Trypanosoma cruzi tyrosyl tRNA synthetase (TcYRS) _High Tyrosine SOP; assay type: functional; settings: 30 µM; further: in the data most compounds retested in dose-response had high values
T4 sequence (whole entry): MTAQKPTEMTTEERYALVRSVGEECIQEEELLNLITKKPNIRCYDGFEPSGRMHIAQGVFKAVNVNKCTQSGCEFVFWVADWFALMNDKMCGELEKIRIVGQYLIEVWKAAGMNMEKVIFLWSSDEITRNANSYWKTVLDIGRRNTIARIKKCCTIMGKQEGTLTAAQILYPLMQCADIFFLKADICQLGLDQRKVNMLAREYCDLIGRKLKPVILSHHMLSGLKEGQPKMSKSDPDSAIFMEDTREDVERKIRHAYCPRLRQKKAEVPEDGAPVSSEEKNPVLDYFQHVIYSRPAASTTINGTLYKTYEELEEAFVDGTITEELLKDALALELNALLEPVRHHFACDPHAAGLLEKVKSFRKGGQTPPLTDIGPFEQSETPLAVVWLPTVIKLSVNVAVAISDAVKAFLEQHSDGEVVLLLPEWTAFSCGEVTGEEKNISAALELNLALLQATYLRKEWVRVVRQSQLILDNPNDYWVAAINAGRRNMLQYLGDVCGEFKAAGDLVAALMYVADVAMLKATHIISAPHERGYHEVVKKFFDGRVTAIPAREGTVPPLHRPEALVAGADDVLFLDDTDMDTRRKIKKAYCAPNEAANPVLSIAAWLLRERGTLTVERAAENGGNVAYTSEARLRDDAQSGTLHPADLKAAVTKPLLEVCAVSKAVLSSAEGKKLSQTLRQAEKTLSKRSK

[8] = biological target: T4, Tyrosyl-tRNA synthetase, putative (Trypanosoma cruzi (strain CL Brener)); assay: Trypanosoma cruzi tyrosyl tRNA synthetase (TcYRS) SOP; assay type: functional; settings: 30 µM
[9] = biological target: Chromo domain-containing protein 1 (Saccharomyces cerevisiae (strain ATCC 204508 / S288c) (Baker's yeast)) (UniProt P32657); assay: ScCHD-1 Enzyme Inhibition Assay; assay type: functional; settings: 30 µM; further: in the data most compounds retested in dose-response had high values
Chain of Chromo domain-containing protein 1 (Saccharomyces cerevisiae (strain ATCC 204508 / S288c) (Baker's yeast)) (P32657 whole entry, the tested form may be a part): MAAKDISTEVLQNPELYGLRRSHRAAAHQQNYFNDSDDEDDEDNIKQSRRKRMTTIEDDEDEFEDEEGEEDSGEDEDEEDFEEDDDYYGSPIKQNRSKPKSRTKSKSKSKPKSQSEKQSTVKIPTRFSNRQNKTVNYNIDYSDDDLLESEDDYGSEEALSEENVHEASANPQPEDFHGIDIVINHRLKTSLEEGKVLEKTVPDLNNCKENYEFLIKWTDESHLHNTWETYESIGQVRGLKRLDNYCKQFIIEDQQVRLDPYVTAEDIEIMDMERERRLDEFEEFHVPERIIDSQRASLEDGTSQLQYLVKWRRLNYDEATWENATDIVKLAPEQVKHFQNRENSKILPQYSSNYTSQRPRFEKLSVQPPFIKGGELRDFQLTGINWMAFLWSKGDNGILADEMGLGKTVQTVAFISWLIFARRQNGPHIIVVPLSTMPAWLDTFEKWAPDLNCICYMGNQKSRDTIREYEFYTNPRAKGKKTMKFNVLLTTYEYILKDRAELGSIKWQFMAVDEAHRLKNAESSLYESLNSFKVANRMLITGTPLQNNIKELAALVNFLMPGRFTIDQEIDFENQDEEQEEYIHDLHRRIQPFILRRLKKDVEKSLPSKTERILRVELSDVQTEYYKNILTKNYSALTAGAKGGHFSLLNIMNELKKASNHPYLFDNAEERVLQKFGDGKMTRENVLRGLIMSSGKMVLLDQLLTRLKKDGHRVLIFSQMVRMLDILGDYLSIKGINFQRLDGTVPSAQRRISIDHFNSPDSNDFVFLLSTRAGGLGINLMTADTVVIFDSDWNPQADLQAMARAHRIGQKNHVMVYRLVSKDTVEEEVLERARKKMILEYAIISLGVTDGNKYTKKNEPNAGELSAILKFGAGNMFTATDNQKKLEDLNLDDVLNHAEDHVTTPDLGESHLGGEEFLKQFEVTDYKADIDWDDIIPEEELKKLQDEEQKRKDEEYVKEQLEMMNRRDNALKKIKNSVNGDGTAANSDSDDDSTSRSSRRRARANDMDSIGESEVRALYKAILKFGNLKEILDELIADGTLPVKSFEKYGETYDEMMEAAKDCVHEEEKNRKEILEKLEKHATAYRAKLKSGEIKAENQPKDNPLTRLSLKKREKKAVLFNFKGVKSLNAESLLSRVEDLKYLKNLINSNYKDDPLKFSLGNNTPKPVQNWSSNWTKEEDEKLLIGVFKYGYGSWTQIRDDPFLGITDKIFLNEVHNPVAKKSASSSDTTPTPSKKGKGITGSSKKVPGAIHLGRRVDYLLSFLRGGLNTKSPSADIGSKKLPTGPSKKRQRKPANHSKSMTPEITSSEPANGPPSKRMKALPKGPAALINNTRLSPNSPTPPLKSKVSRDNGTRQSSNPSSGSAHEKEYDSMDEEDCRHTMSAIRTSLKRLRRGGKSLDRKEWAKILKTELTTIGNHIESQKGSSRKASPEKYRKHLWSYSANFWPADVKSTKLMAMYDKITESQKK

Chain of Protein translocase subunit SecA (Escherichia coli (strain K12)) (P10408 whole entry): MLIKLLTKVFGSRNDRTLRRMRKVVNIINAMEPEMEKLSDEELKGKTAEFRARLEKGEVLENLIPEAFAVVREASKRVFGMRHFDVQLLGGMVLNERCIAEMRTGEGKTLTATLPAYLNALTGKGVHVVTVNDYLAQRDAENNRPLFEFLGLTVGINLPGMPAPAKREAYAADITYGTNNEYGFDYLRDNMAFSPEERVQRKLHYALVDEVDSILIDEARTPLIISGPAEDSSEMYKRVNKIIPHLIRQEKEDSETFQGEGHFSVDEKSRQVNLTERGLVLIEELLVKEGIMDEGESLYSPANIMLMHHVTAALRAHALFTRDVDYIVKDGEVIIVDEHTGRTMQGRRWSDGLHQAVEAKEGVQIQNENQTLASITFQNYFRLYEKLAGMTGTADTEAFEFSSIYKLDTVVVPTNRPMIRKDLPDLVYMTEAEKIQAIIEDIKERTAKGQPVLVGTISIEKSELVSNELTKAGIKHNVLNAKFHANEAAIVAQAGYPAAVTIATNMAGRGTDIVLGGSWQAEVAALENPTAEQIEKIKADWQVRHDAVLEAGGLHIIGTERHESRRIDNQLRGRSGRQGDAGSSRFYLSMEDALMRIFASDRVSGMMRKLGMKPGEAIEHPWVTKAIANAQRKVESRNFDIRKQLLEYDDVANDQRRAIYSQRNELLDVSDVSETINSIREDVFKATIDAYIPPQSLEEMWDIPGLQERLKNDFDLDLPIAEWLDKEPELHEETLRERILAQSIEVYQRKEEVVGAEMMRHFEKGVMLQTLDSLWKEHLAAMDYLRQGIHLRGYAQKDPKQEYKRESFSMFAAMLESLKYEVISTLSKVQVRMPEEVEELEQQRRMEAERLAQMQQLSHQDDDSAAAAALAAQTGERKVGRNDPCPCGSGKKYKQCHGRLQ
Chain of Sialic acid-binding Ig-like lectin 9 (Homo sapiens) (Q9Y336 whole entry): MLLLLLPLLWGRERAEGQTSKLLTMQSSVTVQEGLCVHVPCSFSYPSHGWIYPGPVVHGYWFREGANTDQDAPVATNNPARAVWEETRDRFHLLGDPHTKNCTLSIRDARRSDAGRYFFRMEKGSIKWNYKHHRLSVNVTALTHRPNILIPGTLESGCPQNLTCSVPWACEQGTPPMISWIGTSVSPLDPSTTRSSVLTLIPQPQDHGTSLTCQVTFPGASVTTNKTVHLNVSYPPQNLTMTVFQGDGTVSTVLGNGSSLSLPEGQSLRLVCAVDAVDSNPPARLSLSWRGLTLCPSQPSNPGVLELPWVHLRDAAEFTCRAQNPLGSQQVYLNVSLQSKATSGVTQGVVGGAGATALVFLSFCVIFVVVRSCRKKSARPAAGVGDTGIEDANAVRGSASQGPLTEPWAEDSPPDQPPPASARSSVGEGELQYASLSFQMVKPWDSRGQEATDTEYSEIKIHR

| SMILES | Percent Effect [1] [%] | Percent Effect [2] [%] | Percent Effect [3] [%] | Percent Effect [4] [%] | Percent Effect (Trypanosoma cruzi) [%] | Percent Effect [5] [%] | Percent Effect [6] [%] | Percent Effect (Homo sapiens) [%] | Percent Effect [7] [%] | Percent Effect [8] [%] | Percent Effect [9] [%] |
| --- | --- | --- | --- | --- | --- | --- | --- | --- | --- | --- | --- |
| CCN(CC)C(=O)Nc1cc2c(cc1SC)OCCO2 | -0.336 | 8.11 | -6.12 | 9.01 | 3.71 | 27.5 | 3.47 | -7.38 | 4.95 | 8.54 | -6.4 |
| CCN1CCN(S(=O)(=O)c2cc(Cl)c(Cl)cc2C)CC1 | -2.56 | 2.6 | 5.2 | 3.88 | -3.83 | -4.14 | -4.99 | -8.04 | -28 | 1.24 | 3.26 |
| Cc1cc(C)c(CNC(=O)NCc2ccc3c(c2)CCC3)c(=O)[nH]1 | -1.46 | 10.5 | -2.73 | 4 | -3.38 | 4.6 | 6.85 | 4.84 | 5.39 | 0 | 0.252 |
| O=C(c1cscn1)N1CCC[C@]2(C[C@H](OCC3CC3)CO2)C1 | -1.77 | -2.67 | 6.38 | 4.3 | 5.91 | 0.233 | 3.08 | 2.38 | 4.25 | 1.28 | 1.14 |
| Cc1cccc(CN2CCC3(CCCN(C(=O)c4ccsc4)C3)C2=O)n1 (stereo not given) | -2.33 | 0 | 10.5 | -2.49 | 0.0986 | -0.645 | 3.48 | -3.21 | 3.17 | 3.85 | 87.7 |
| O=C(Cc1cccs1)N1C[C@@H]2COC[C@]2(COc2cccnc2)C1 | -2.91 | 8.11 | -0.523 | -5.15 | 7.62 | -1.25 | 8.2 | -12.3 | 7.92 | 11 | -1.81 |
| Cc1cc(C)n(CCCNC(=O)C(C)NC(=O)c2ccccc2Cl)n1 (stereo not given) | -2.06 | 5.26 | 4.16 | -4.01 | -2.63 | 0 | 6.81 | -13.1 | 5.32 | 10.4 | -5.43 |
| Cn1c(NCC(O)c2ccc(F)cc2F)c(C#N)c(=O)n(C)c1=O (stereo not given) | -4.86 | 17.7 | -12.9 | -5.84 | 1.6 | 6.46 | 4.01 | -3.56 | 5.42 | 13.9 | -7.19 |
| O=C(c1cccnc1)N1CCCC(c2cc(C(F)F)n3ncnc3n2)C1 (stereo not given) | -4.9 | 9.46 | 12.9 | 2 | -5.53 | 0.232 | 7.64 | 8.61 | 0 | 6.49 | 9.01 |
| COCCn1ccc(=O)c(OCC(=O)Nc2ccccc2)c1C | -2.63 | 6.67 | 2.07 | 6.98 | 1.38 | 1.23 | 19.4 | -6.23 | 1.06 | 20.5 | -0.358 |
| c1cnnc(N2CCCC2CNc2ncnc3c2CCC3)c1 (stereo not given) | -5.27 | 1.27 | 4.89 | -6.25 | -1.95 | 3.66 | 1.54 | -1.2 | 11.5 | 15.2 | 1.39 |
| Cc1ccc(CN2Cc3nnn(C)c3C(COCCN(C)C)C2)s1 (stereo not given) | -6.87 | 2.7 | -1.39 | -1.89 | -5.57 | -3.72 | 4.89 | 15 | 2.15 | 8.64 | -3.26 |
| Cc1nccc(-c2cccc(NCC(=O)N3CCNC3=O)c2)n1 | -3.58 | 21.1 | -11.7 | 0.813 | 6.82 | -1.44 | 11.2 | 16.4 | 10.3 | 28.4 | -9.15 |
| O=C(NCc1ccccn1)[C@@H]1CCO[C@@H]2CCN(Cc3ccoc3)C[C@H]21 | -4.59 | 8.11 | 7.22 | -2.83 | -3.03 | 0.955 | 17.5 | 3.21 | 4.32 | 15.4 | -2.07 |
| Cc1n[nH]c(C2CN(C(=O)CCc3ccsc3)CCO2)n1 (stereo not given) | -6.4 | -2.74 | 2.76 | 0.78 | 0.783 | -7.27 | -2.13 | -11.9 | 0 | 2.5 | 0.695 |
| CC(C)N1CC(C(=O)NCCc2csc(-c3ccncc3)n2)CC1=O (stereo not given) | -0.366 | 20.8 | 5.98 | -0.897 | 2.26 | -11 | 14.3 | 21 | 6.45 | 16.1 | -6.34 |
| O=C(NCCC(=O)N1CCCCCC1)c1c(O)cc(F)cc1F | -5.59 | 7.79 | 1.53 | -4.08 | 7.35 | -4 | 9.78 | 6.03 | 2.86 | 14.1 | -20.3 |
| O=C(NC1CCCN(c2ncccn2)C1)c1ccoc1 (stereo not given) | -3.61 | 23.7 | -4.63 | -9.78 | -0.487 | 2.37 | 8.34 | 8.15 | 3.19 | 15.6 | -9.61 |
| O=S(=O)(c1cccs1)N1CCCn2nnc(CN3CCCCC3)c2C1 | -2.04 | 2.67 | -7.89 | 2 | 2.7 | -43.5 | -0.513 | -33.6 | -1.04 | 2.5 | -4.44 |
| Cn1cccc1CNC(=O)N(CCO)C1CCCc2ccccc21 (stereo not given) | -4.61 | -5.26 | -1.52 | 0.538 | 3.8 | -14.2 | 2.01 | 1.76 | 2.13 | 0 | -9.55 |
